Bioassay records (PubChem)
Most compounds without a hit are left out; they make up all but 3.5% or so of the library.
MITF inh: MITF inhibitors, primary screen, biochemical, AlphaScreen, human | 650,000 tested, 0.91% active | AlphaScreen MITF homodimerization, bead proximity signal | Microphthalmia-associated transcription factor (Homo sapiens), O75030 | inhibition, % at 2.6 µM; in the data active = inhibition above about 50%
FBW7 act: FBW7 E3 ligase activators, primary screen, biochemical, AlphaScreen, human; 650,000 tested, 0.13% active; F-box/WD repeat-containing protein 7 (Homo sapiens), Q969H0; AID 1259310, 2017; AlphaScreen FBW7–phospho-cyclin E peptide binding, activator screen; normalized activity (activation), % at 26.1 µM; in the data active = normalized activity above about 1.9%;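 note: purified mutant Fbw7 with reduced substrate affinity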
Target sequence (Q969H0 whole entry, looked up): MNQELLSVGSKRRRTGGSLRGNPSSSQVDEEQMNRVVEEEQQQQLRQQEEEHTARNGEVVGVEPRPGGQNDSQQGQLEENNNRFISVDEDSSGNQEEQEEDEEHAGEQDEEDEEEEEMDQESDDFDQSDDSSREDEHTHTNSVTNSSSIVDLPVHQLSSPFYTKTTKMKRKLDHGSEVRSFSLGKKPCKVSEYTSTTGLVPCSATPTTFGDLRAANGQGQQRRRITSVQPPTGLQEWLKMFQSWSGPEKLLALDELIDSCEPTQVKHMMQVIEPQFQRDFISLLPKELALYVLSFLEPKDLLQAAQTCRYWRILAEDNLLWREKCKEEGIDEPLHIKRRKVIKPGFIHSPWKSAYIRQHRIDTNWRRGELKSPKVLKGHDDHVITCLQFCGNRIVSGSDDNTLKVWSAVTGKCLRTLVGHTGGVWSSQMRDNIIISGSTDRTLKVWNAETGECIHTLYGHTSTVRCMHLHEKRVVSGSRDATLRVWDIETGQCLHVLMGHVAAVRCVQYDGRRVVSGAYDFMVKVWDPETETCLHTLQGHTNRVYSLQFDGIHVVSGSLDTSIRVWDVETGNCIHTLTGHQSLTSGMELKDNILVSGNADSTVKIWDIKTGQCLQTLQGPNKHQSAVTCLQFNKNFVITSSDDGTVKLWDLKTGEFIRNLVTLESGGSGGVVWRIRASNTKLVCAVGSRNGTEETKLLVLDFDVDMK
TEAD-YAP block: TEAD-YAP interaction inhibition, primary screen, TEAD-YAP interaction inhibitor project, luminescence, HEK-TIYL cells. TEAD-Gal4/YAP UAS-luciferase luminescence. inhibition, % at 9.12 µM. 640,000 tested, 1.4% active; in the data active = inhibition above about 32%
GPR151 ag: activators of human GPR151, primary screen, cell-based, PathHunter beta-arrestin, luminescence; PathHunter beta-arrestin GPR151 cells; activation, % at 11.2 µM; AID 1508602, 2020; 650,000 tested, 1% active; in the data active = activation above about 4.9%
A number is an active result; . = inactive.

SMILES	MITF inh	FBW7 act	TEAD-YAP block	GPR151 ag
COc1ccc(/C=C(/NC(=O)c2ccccc2Cl)C(=O)NCCO)cc1	.	.	.	.
C=CCn1c(=O)c2c(nc3n(-c4ccc(Cl)cc4)c(C)c(C)n23)n(C)c1=O	.	.	.	.
CC1CCN(Cc2ccccc2CO)CC1	.	.	.	.
O=C(OCC(=O)c1c[nH]c2ccccc12)c1ccc2c(c1)OCO2	.	.	.	.
O=C(N/N=C/c1ccc(Br)s1)c1ccncc1	.	.	36	.
COc1ccc(CSc2n[nH]c(C)n2)cc1	.	.	64.3	.
Cc1nc(SCc2ccc(CSc3n[nH]c(C)n3)cc2)n[nH]1	.	.	82.9	.
C/C=C/C=C/C(=O)OC(C)C(=O)Nc1ccc(NC(C)=O)cc1 (stereo unspecified)	.	.	.	.
CC(=O)Nc1ccc(NC(=O)CN(c2ccc(C(C)C)cc2)S(C)(=O)=O)cc1	.	.	.	.
O=C(NCc1cccc(Cl)c1)C1CCN(Cc2cccnc2)CC1	.	.	.	.
CSc1ccc(C2Nc3ccc(C(=O)c4ccccc4)cc3NC3=C2C(=O)CCC3)cc1 (stereo unspecified)	.	.	43.3	.
C(=Nc1ccccc1)c1ccc(OC2CSC2)cc1	.	.	.	.
CC(C)(C)c1ccc(C(=O)Nc2cccc(F)c2)cc1	.	.	42	.
Fc1cccc(Nc2nc(Cl)nc(Cl)n2)c1	.	.	.	.
COc1ccccc1N1CCN(Cc2cc3c(cc2[N+](=O)[O-])OCO3)CC1	.	.	.	.
Cc1ccccc1CSc1nc2[nH]ncc2c(=O)[nH]1	.	.	.	.
CCOC(=O)C1CCCN(C(=O)c2cc3c(-c4cccc(OC)c4)nn(C)c3s2)C1 (stereo unspecified)	.	.	38	.
COc1cc(NC(=O)NC(C)C)c2ncccc2c1	.	.	.	.
O=C(CN1C(=O)/C(=C\c2ccccc2Br)Oc2ccccc21)NC1CCCC1	.	.	57.2	.
Cc1cc2[nH]c(=S)n(Cc3ccccc3Cl)c2cc1C	.	.	50	.
CCOc1ccc(C2Nc3ccccc3C(=O)N2c2ccc3ccccc3c2)cc1 (stereo unspecified)	.	.	74	.
O=c1cc(CN2CCN(c3ccccc3O)CC2)c2cc(O)c(O)cc2o1	89.7	.	.	.
Cc1ccc(S(=O)(=O)N(C)CCOc2cccc(Br)c2)cc1	.	.	.	.
Nc1nccc(-c2ccc3nc(C4COc5ccc(C(=O)NCCc6cccnc6)cc5C4)[nH]c3c2)n1 (stereo unspecified)	.	4.2	.	.
COc1ccc(N2CCN(c3cc(=O)n(-c4ccccc4C)c(=O)[nH]3)CC2)cc1	.	.	.	.
SMILES	MITF inh	FBW7 act	TEAD-YAP block	GPR151 ag
CCCNc1ccc2ncc(-c3cccc(C(N)=O)c3)n2n1	.	.	33	.
C(=C\c1nc2ccccc2[nH]1)/c1ccccc1	.	.	79.8	.
CN1C(=O)/C(=C\C=C\c2ccco2)SC1=S	82.1	.	.	.
N#Cc1cc(-c2ccnc(Nc3ccc(-n4cnc(N5CCC(O)CC5)n4)cc3)n2)ccc1N1CCC(O)CC1	.	.	50	.
CCc1ccc(NC(=O)CSc2nnc(-c3ccccc3)c(-c3ccccc3)n2)cc1	.	.	.	.
N[C@H](Cc1cccc(F)c1)c1nc2ccc(-c3cn[nH]c3)cc2c(=O)[nH]1	.	.	68	.
Cc1ccc(/C=N/NC(=O)c2ccncc2)c(O)c1	57	.	.	.
Cc1ccc(OCC(=O)Nc2nccs2)c(Br)c1	.	.	98	.
O=C(O)c1ccc(NC(=O)C2CC(=O)N(Cc3ccc4c(c3)OCO4)C(=Nc3cccc(C(F)(F)F)c3)S2)cc1 (stereo unspecified)	.	.	.	.
COc1cccc(CN2CCN(Cc3cccc(OC)c3)C(CCO)C2)c1 (stereo unspecified)	.	.	.	.
CC(C)n1cnc2c(NCc3nc4ccccc4[nH]3)nc(Nc3cccc(N(C)C)c3)nc21	.	.	43	.
O=C(NCCN1CCN(c2cccc(Cl)c2)CC1)Nc1ccccc1	.	.	.	.
COc1ccccc1OCCN1C(=O)C(=O)c2cc(Br)ccc21	.	.	34	.
Cc1cc(C(F)(F)F)nc(SCc2ccc(C(=O)NNC(=O)c3ccccc3C)o2)n1	.	.	38	.
CCCC(=O)NC(c1cccs1)c1ccc2cccnc2c1O (stereo unspecified)	.	.	86.3	.
Cc1c(C2=CC(c3ccc(Cl)cc3)n3nnnc3N2)oc2ccccc12 (stereo unspecified)	.	.	.	.
Cc1nnc(SCc2ccccc2)[nH]c1=O	.	.	.	.
